Data from PubChem BioAssay AID1159580 (chemical genetic matrix, 2015).
“And” between values parts separate entries of the source, which are not always exact repeats. Identical values can stand only once. The campaign covered roughly 5,500 compounds. About 2,000 (36%) were called active. About 18% were inconclusive and are not listed. Cut-off read from the data, not from the text of the source: active = normalized growth mostly below about 0.91 (no sharp cut-off); inconclusive = no clear call, values can overlap the other calls; inactive = mostly above about 0.92. Some of the results follow. Some compounds were tested as several samples or in several runs, with calls that do not always agree.

Experiment: chemical genetic growth profiling, strain panel (AID 1159580);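 note: tested at 20 µM; growth read once vehicle control cultures reached saturation at 30 °C; 1 = growth at the plate median or of vehicle wells; lower values mean less growth of the strain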
Details: S. cerevisiae deletion strains, growth OD

Measured: normalized growth

O=c1[nH]cc(F)c(=O)[nH]1
active: locus YAL021C, strain ccr4, stronger effect = lower value 0.841 | locus YAL026C, strain drs2, stronger effect = lower value 0.445 | locus YAL030W, strain snc1, stronger effect = lower value 0.642 | locus YBL061C, strain skt5, stronger effect = lower value 0.689 | locus YBR009C, strain hhf1, stronger effect = lower value 0.458 | locus YBR021W, strain FUR4, stronger effect = lower value 0.81 | locus YBR023C, strain chs3, stronger effect = lower value 0.678 | locus YBR231C, strain swc5, stronger effect = lower value 0.639 | locus YBR279W, strain paf1, stronger effect = lower value 0.555 | locus YCL011C, strain gbp2, stronger effect = lower value 0.509 | locus YCL016C, strain dcc1, stronger effect = lower value 0.586 | locus YCL029C, strain bik1, stronger effect = lower value 0.717 | locus YCL061C, strain MRC1, stronger effect = lower value 0.702 | locus YCL069W, strain vba3, stronger effect = lower value 0.484 | locus YCR088W, strain abp1, stronger effect = lower value 0.651 | locus YDL035C, strain GPR1, stronger effect = lower value 0.591 | locus YDL040C, strain nat1, stronger effect = lower value 0.869 | locus YDL192W, strain arf1, stronger effect = lower value 0.715 | locus YDR001C, strain nth1, stronger effect = lower value 0.747 | locus YDR069C, strain doa4, stronger effect = lower value 0.636 | locus YDR101C, strain arx1, stronger effect = lower value 0.64 | locus YDR137W, strain rgp1, stronger effect = lower value 0.629 | locus YDR159W, strain sac3, stronger effect = lower value 1.3 [resistant] | locus YDR162C, strain NBP2, stronger effect = lower value 0.693 | locus YDR195W, strain ref2 0.63 | locus YDR297W, strain sur2, stronger effect = lower value 0.676 | locus YDR318W, strain mcm21, stronger effect = lower value 0.701 | locus YDR334W, strain swr1, stronger effect = lower value 0.741 | locus YDR335W, strain msn5, stronger effect = lower value 0.538 | locus YDR363W, strain ESC2, stronger effect = lower value 0.864 | locus YDR388W, stronger effect = lower value 0.753 | locus YDR392W, strain spt3, stronger effect = lower value 0.476 | locus YDR502C, strain sam2, stronger effect = lower value 0.657 | locus YEL003W, strain gim4, stronger effect = lower value 0.518 | locus YEL037C, strain rad23, stronger effect = lower value 0.539 | locus YEL061C, strain CIN8 (second series), stronger effect = lower value 0.728 | locus YER015W, strain faa2, stronger effect = lower value 0.702 | locus YER016W, strain bim1, stronger effect = lower value 0.629 | locus YER111C, strain swi4, stronger effect = lower value 0.858 | locus YER155C, strain BEM2 (second series), stronger effect = lower value 0.535 | locus YER167W, strain BCK2, stronger effect = lower value 0.795 | locus YFR010W, strain ubp6, stronger effect = lower value 0.598 | locus YGL078C, strain dbp3, stronger effect = lower value 0.571 | locus YGL086W, strain mad1, stronger effect = lower value 0.743 | locus YGL173C, strain kem1, stronger effect = lower value 0.719 | locus YGL227W, strain vid30, stronger effect = lower value 0.856 | locus YGL248W, strain PDE1, stronger effect = lower value 0.71 | locus YGL253W, strain hxk2, stronger effect = lower value 0.328 | locus YGR135W, strain pre9, stronger effect = lower value 0.871 | locus YGR252W, strain gcn5, stronger effect = lower value 0.757 | locus YHR027C, strain rpn1, stronger effect = lower value 0.625 | locus YHR030C, strain SLT2, stronger effect = lower value 0.918 and 0.61 | locus YHR079C, strain IRE1 (second series), stronger effect = lower value 0.665 | locus YHR079C, strain IRE1, stronger effect = lower value 0.553 | locus YHR129C, strain ARP1, stronger effect = lower value 0.896 | locus YHR142W, strain chs7, stronger effect = lower value 0.484 | locus YHR200W, strain rpn10, stronger effect = lower value 0.906 | locus YIL066C, strain RNR3, stronger effect = lower value 0.848 | locus YIL125W, strain kgd1, stronger effect = lower value 0.851 | locus YIR030C, strain dcg1, stronger effect = lower value 0.838 | locus YJL092W, strain hpr5, stronger effect = lower value 0.476 | locus YJL095W, strain BCK1 (second series), stronger effect = lower value 0.689 | locus YJL095W, strain BCK1, stronger effect = lower value 0.661 and 0.616 | locus YJL115W, strain asf1, stronger effect = lower value 0.697 | locus YJL129C, strain trk1, stronger effect = lower value 0.642 | locus YJL154C, strain vps35, stronger effect = lower value 0.756 | locus YJL164C, strain tpk1, stronger effect = lower value 0.463 | locus YJL166W, strain qcr8, stronger effect = lower value 0.577 | locus YJL187C, strain SWE1 (second series), stronger effect = lower value 0.722 | locus YJL187C, strain SWE1, stronger effect = lower value 0.77 | locus YJR043C, strain POL32, stronger effect = lower value 0.669 | locus YJR066W, strain TOR1, stronger effect = lower value 0.532 | locus YJR075W, strain HOC1, stronger effect = lower value 0.835
inactive: locus YAL040C, strain CLN3, stronger effect = lower value 1.05 | locus YBR171W, strain sec66, stronger effect = lower value 1.09 | locus YBR229C, strain ROT2, stronger effect = lower value 1.01 | locus YDL005C, strain med2, stronger effect = lower value 0.977 | locus YDL074C, strain BRE1, stronger effect = lower value 0.847 | locus YDL101C, strain DUN1, stronger effect = lower value 0.955 | locus YDL185W, strain tfp1, stronger effect = lower value 1 | locus YER002W, strain NOP16, stronger effect = lower value 1.04 | locus YER110C, stronger effect = lower value 1.01 | locus YER155C, strain BEM2, stronger effect = lower value 1.01 | locus YGL167C, strain pmr1, stronger effect = lower value 1.03 | locus YGL240W, strain doc1, stronger effect = lower value 0.901 | locus YGR229C, strain SMI1, stronger effect = lower value 0.948 | locus YHR013C, strain ard1, stronger effect = lower value 0.846 | locus YHR094C, strain hxt1, stronger effect = lower value 0.944 | locus YIL073C, strain SPO22, stronger effect = lower value 0.762 | locus YJL134W, strain LCB3, stronger effect = lower value 1.04 | locus YJL168C, strain set2, stronger effect = lower value 1.02
0.957 (inactive) and 0.85 (active): locus YDR150W, strain NUM1, stronger effect = lower value
